Source: the supplement of paper PMC11537057
Structures can show the parent of a compound that is named as a salt. ± gives the standard deviation of the averaged measurements. Over roughly 1,700 compounds, “cell number in HSV-1-infected wells relative to infected DMSO wells (H2B-RFP signal)” has its median near 100; the highest 2% begin near 140. The entries come from a sample that favours the highest values as a whole.

These compounds were tested on A549 infected with HSV-1 (assay: cell number in HSV-1-infected wells relative to infected DMSO wells (H2B-RFP signal); higher = more surviving cells (uninfected or antiviral-protected wells give about 200%; low = toxicity)). Details: 10 µM; 48 h; MOI: 0.1.
Procedure: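 Selleck FDA-approved library (L1300) screened in duplicate at 10 µM on A549 H2B-mRuby cells in 384-well plates, infected with HSV-1 strain 17 YFP-ICP4 at MOI 0.1 one hour before drug addition. Imaged after 2 days at 37°C. Cell growth (H2B-RFP) and infection (ICP4-YFP) are expressed as % of DMSO-treated wells. Hits: growth >90% and infection <20% of DMSO.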

| SMILES | cell number in HSV-1-infected wells |
| --- | --- |
| Clc1ccc2c(c1)CCc1cccnc1C2=C1CCNCC1 [Desloratadine] | 116 ± 6.4% |
| C[C@H](CCC(=O)O)[C@H]1CC[C@H]2[C@@H]3C(=O)C[C@@H]4CC(=O)CC[C@]4(C)[C@H]3CC(=O)[C@]12C [Dehydrocholic acid] | 89.8 ± 1.7% |
| COc1cc2c(cc1Cc1cccc(Cl)c1F)c(=O)c(C(=O)O)cn2[C@H](CO)C(C)C [Elvitegravir (GS-9137, JTK-303)] | 105 ± 10% |
| CCCc1ncc(C[n+]2ccccc2C)c(N)n1 [Amprolium HCl] | 105 ± 10% |
| CC[C@H](C)[C@H](NC(=O)[C@@H]1CCCN1C(=O)CNC(=O)[C@H](Cc1ccccc1)NC(=O)[C@H](CC(N)=O)NC(=O)[C@H](CC(N)=O)NC(=O)[C@H](CO)NC(=O)[C@H](CO)NC(=O)[C@H](Cc1c[nH]cn1)NC(=O)[C@@H](NC(=O)[C@H](CC(C)C)NC(=O)[C@H](Cc1ccccc1)NC(=O)[C@H](CC(N)=O)NC(=O)[C@H](C)NC(=O)[C@H](CC(C)C)NC(=O)[C@H](CCCNC(=N)N)NC(=O)[C@H](CCC(N)=O)NC(=O)[C@@H](NC(=O)[C@H](C)NC(=O)[C@@H]1CSSC[C@H](NC(=O)[C@@H](N)CCCCN)C(=O)N[C@@H](CC(N)=O)C(=O)N[C@@H]([C@@H](C)O)C(=O)N[C@@H](C)C(=O)N[C@@H]([C@@H](C)O)C(=O)N1)[C@@H](C)O)C(C)C)C(=O)N[C@@H](CC(C)C)C(=O)N1CCC[C@H]1C(=O)N1CCC[C@H]1C(=O)N[C@H](C(=O)N[C@@H](CC(N)=O)C(=O)N[C@H](C(=O)NCC(=O)N[C@@H](CO)C(=O)N[C@@H](CC(N)=O)C(=O)N[C@H](C(=O)N[C@@H](Cc1ccc(O)cc1)C(N)=O)[C@@H](C)O)C(C)C)[C@@H](C)O [Pramlintide Acetate] | 134 ± 20% |
| CC(C)[C@H](N)C(=O)OCC(CO)OCn1cnc2c(=O)[nH]c(N)nc21 (some centres undefined) [Valganciclovir HCl] | 207 ± 2.2% |
| O=C(O)c1cccc(-c2noc(-c3ccccc3F)n2)c1 [Ataluren (PTC124)] | 116 ± 9.6% |
| CN(C)CCOC(c1ccc(Cl)cc1)c1ccccn1 (centres undefined) [CarbinoxaMine Maleate] | 148 ± 27% |
| CN(C)CCOC(c1ccccc1)c1ccccc1 [Diphenhydramine HCl] | 102 ± 25% |
| CN(C)CCC(c1ccc(Cl)cc1)c1ccccn1 (centres undefined) [Chlorpheniramine Maleate] | 94.3 ± 16% |
| CC1(C)S[C@@H]2[C@H](NC(=O)[C@H](C(=O)O)c3ccsc3)C(=O)N2[C@H]1C(=O)O [Ticarcillin sodium] | 95.4 ± 22% |
| CC(C)(C)c1cc(C(C)(C)C)c(NC(=O)c2c[nH]c3ccccc3c2=O)cc1O [Ivacaftor (VX-770)] | 64.8 ± 7% |
| Cc1ccc(C(=O)N(CCCN)[C@@H](c2nc3cc(Cl)ccc3c(=O)n2Cc2ccccc2)C(C)C)cc1 | 12.9 ± 5.4% |
| Nc1c(CC(=O)O)cccc1C(=O)c1ccccc1 [Amfenac Sodium Monohydrate] | 115 ± 14% |
| Cc1ccc(Cl)c(Nc2ccccc2C(=O)O)c1Cl [Meclofenamate Sodium] | 156 ± 21% |
| Cc1cccc(Nc2ccccc2C(=O)O)c1C [Mefenamic Acid] | 94.2 ± 6% |
| Cc1c(Cl)cccc1Nc1ccccc1C(=O)O [Tolfenamic Acid] | 120 ± 2% |
| O=C(c1ccc(F)c(F)c1Nc1ccc(I)cc1F)N1CC(O)([C@@H]2CCCCN2)C1 [Cobimetinib (GDC-0973, RG7420)] | 32.6 ± 21% |
| CC(=O)c1cc2c(o1)C(=O)c1ccccc1C2=O [Napabucasin] | 27.4 ± 21% |
| CCOc1cc(N)c(Cl)cc1C(=O)NCC1CN(Cc2ccc(F)cc2)CCO1 (centres undefined) [Mosapride] | 92.8 ± 14% |
| CCOc1cc(N)c(Cl)cc1C(=O)NCC1CN(Cc2ccc(F)cc2)CCO1 (centres undefined) [Mosapride Citrate] | 89.7 ± 13% |
| Cc1cccc(C)c1N(CC(=O)Nc1ccc(-c2ncon2)cc1)C(=O)C1CCS(=O)(=O)CC1 [Amenamevir] | 214 ± 5.9% |
| O=C1CC[C@@H](C(=O)N2CSC[C@H]2C(=O)O)N1 [Pidotimod] | 82.1 ± 7.1% |
| CCOc1ccc(Cc2cc([C@]34OC[C@](CO)(O3)[C@@H](O)[C@H](O)[C@H]4O)ccc2Cl)cc1 [Ertugliflozin] | 116 ± 8.7% |
| O=C([O-])c1ccccc1.[Na+] [Sodium benzoate] | 83.2 ± 14% |
| COC(=O)N(C)c1c(N)nc(-c2nn(Cc3ccccc3F)c3ncccc23)nc1N [Riociguat (BAY 63-2521)] | 108 ± 15% |
| CCN1CCC[C@H]1CNC(=O)c1cc(S(N)(=O)=O)ccc1OC [Levosulpiride] | 94.939 ± 0.086% |

| SMILES | cell number in HSV-1-infected wells |
| --- | --- |
| Cc1c(F)cc(C(=O)NC2CC2)cc1-c1ccc(C(=O)NCC(C)(C)C)cn1 | 145 ± 44% |
| N[C@@H](CCC(=O)O)C(=O)[O-].[Na+] [L-Glutamic acid monosodium salt] | 94.5 ± 4.2% |
| CC(C)CCCCC(=O)N[C@@H](CCN)C(=O)N[C@H](C(=O)N[C@@H](CCN)C(=O)N[C@H]1CCNC(=O)[C@H]([C@@H](C)O)NC(=O)[C@H](CCN)NC(=O)[C@H](CCN)NC(=O)[C@H](CC(C)C)NC(=O)[C@@H](Cc2ccccc2)NC(=O)[C@H](CCN)NC1=O)[C@@H](C)O [Polymyxin B sulphate] | 132 ± 31% |
| COCC(=O)Nc1c(I)c(C(=O)NCC(O)CO)c(I)c(C(=O)N(C)CC(O)CO)c1I (centres undefined) [Iopromide] | 111 ± 26% |
| CC(=O)N(CC(O)CN(C(C)=O)c1c(I)c(C(=O)NCC(O)CO)c(I)c(C(=O)NCC(O)CO)c1I)c1c(I)c(C(=O)NCC(O)CO)c(I)c(C(=O)NCC(O)CO)c1I (centres undefined) [Iodixanol] | 79.6 ± 3% |
| O=C(NCC(O)CO)c1c(I)c(C(=O)NCC(O)CO)c(I)c(N(CCO)C(=O)CO)c1I (centres undefined) [Ioversol] | 146 ± 6.8% |
| CC(=O)Oc1ccc(C(c2ccc(OC(C)=O)cc2)c2ccccn2)cc1 [Bisacodyl] | 87.8 ± 16% |
| CC[C@H](C)[C@@H]1NC(=O)[C@H](CCCNC(=N)N)NC(=O)[C@H](CC(=O)O)NC(=O)[C@H](CCSC)NC(=O)[C@H](CCCNC(=N)N)NC(=O)CNC(=O)CNC(=O)[C@H](Cc2ccccc2)NC(=O)[C@@H](NC(=O)[C@H](CO)NC(=O)[C@H](CO)NC(=O)[C@H](CCCNC(=N)N)NC(=O)[C@H](CCCNC(=N)N)NC(=O)[C@H](CC(C)C)NC(=O)[C@@H](N)CO)CSSC[C@@H](C(=O)N[C@@H](CC(N)=O)C(=O)N[C@@H](CO)C(=O)N[C@@H](Cc2ccccc2)C(=O)N[C@@H](CCCNC(=N)N)C(=O)N[C@@H](Cc2ccc(O)cc2)C(=O)O)NC(=O)CNC(=O)[C@H](CC(C)C)NC(=O)CNC(=O)[C@H](CO)NC(=O)[C@H](CCC(N)=O)NC(=O)[C@H](C)NC(=O)CNC1=O [Carperitide Acetate] | 131 ± 1.4% |
| O=C(O)CCCC[C@@H]1CCSS1 (racemic) [Thioctic acid] | 134 ± 60% |
| CC1(C)NC(=O)N(c2ccc([N+](=O)[O-])c(C(F)(F)F)c2)C1=O [Nilutamide] | 150 ± 36% |
| CNC(=O)c1ccc(N2C(=S)N(c3ccc(C#N)c(C(F)(F)F)c3)C(=O)C2(C)C)cc1F [Enzalutamide (MDV3100)] | 95.9 ± 2.1% |
| CC(C)C(=O)Nc1ccc([N+](=O)[O-])c(C(F)(F)F)c1 [Flutamide] | 110 ± 2.2% |
| OC1CC2CCC(C1)N2 (centres undefined) [Nortropine Hydrochloride] | 105 ± 10% |
| COC(=O)C1=C(C)NC(C)=C(C(=O)OC2CCCN(Cc3ccccc3)C2)C1c1cccc([N+](=O)[O-])c1 (centres undefined) [Benidipine HCl] | 85.5 ± 9.3% |
| CCC[C@@H]1C[C@@H](C(=O)N[C@@H]([C@H]2O[C@H](SC)[C@H](O)[C@@H](O)[C@H]2O)[C@H](C)Cl)N(C)C1 [Clindamycin] | 88 ± 4% |
| CCC[C@@H]1C[C@@H](C(=O)N[C@@H]([C@H]2O[C@H](SC)[C@H](OP(=O)(O)O)[C@@H](O)[C@H]2O)[C@H](C)Cl)N(C)C1 [Clindamycin Phosphate] | 101 ± 12% |
| CCC[C@@H]1C[C@@H](C(=O)N[C@@H]([C@H]2O[C@H](SC)[C@H](O)[C@@H](O)[C@H]2O)[C@@H](C)O)N(C)C1 [Lincomycin HCl] | 133 ± 16% |
| CCC[C@@H]1C[C@@H](C(=O)N[C@@H]([C@H]2O[C@H](SC)[C@H](O)[C@@H](O)[C@H]2O)[C@H](C)Cl)N(C)C1 [Clindamycin HCl] | 99.4 ± 5.8% |
| CCC[C@@H]1C[C@@H](C(=O)N[C@@H]([C@H]2O[C@H](SC)[C@H](O)[C@@H](O)[C@H]2O)[C@@H](C)O)N(C)C1 [Lincomycin Hydrochloride Monohydrate] | 150 ± 39% |
| CCOc1cc2ncc(C#N)c(Nc3ccc(OCc4ccccn4)c(Cl)c3)c2cc1NC(=O)/C=C/CN(C)C [Neratinib (HKI-272)] | 63.62 ± 0.22% |
| CC(C)(Oc1ccc(Cl)cc1)C(=O)OCCOC(=O)c1cccnc1 [Etofibrate] | 129 ± 12% |
| OCc1cc([C@@H](O)CNCCCCCCOCCOCc2c(Cl)cccc2Cl)ccc1O [Vilanterol Trifenate] | 25.9 ± 8.8% |
| N[C@@H](Cc1ccc(N(CCCl)CCCl)cc1)C(=O)O [Melphalan] | 72.2 ± 27% |
| CCOc1ccccc1OCCN[C@H](C)Cc1ccc(OC)c(S(N)(=O)=O)c1 [Tamsulosin hydrochloride] | 132 ± 8.6% |
| Cc1ccc2c(c1)[C@]13CCCC[C@@H]1[C@H](C2)N(C)CC3 [Dimemorfan phosphate] | 127 ± 24% |
| COc1ccc2c(c1)[C@]13CCCC[C@@H]1[C@H](C2)N(C)CC3 [Dextromethorphan hydrobromide hydrate] | 146 ± 7.2% |
| C=C1/C(=C\C=C2/CCC[C@]3(C)[C@@H]([C@H](C)/C=C/[C@H](C)C(C)C)CC[C@@H]23)C[C@@H](O)C[C@@H]1O [Doxercalciferol] | 100 ± 23% |
